# Assay results as given in ChEMBL document CHEMBL1961873, “Compounds: GSK PKIS; Assays: Nanosyn kinase panel” (2012).
# Target: T1, Testis-specific serine/threonine-protein kinase 2 (Homo sapiens) (UniProt Q96PF2)
# T1 sequence (whole entry): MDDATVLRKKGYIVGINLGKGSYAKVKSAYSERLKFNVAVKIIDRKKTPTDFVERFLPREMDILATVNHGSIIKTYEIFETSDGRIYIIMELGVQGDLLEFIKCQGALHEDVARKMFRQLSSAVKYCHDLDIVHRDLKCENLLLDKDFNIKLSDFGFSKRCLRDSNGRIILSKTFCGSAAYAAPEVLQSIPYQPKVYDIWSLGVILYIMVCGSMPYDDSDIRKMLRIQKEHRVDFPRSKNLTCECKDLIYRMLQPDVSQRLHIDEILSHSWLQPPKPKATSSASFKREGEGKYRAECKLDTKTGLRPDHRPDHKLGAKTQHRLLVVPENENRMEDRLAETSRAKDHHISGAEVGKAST
# Settings: at 0.1 µM
row,SMILES,inhibition [%]
1,CCCN(CCS(C)(=O)=O)Cc1ccc(-c2ccc3ncnc(Nc4ccc(OCc5cccc(F)c5)c(Cl)c4)c3c2)o1,0.97
2,CCn1c(-c2nonc2N)nc2c(C#CC(C)(C)O)ncc(OC3CCNCC3)c21,0.88
3,CCn1c(-c2nonc2N)nc2c(C#CC(C)(C)O)nc(OC[C@H](N)c3ccccc3)cc21,0.93
4,CC(=O)Nc1cccc(C#Cc2cncnc2Nc2ccc(OCc3cccc(F)c3)c(Cl)c2)c1,0.06
5,Cc1ccc(O)cc1Nc1ccnc2cc(-c3ccccn3)ccc12,1.09
6,CCn1c(-c2nonc2N)nc2cnc(Oc3cccc(NC(=O)c4ccc(N(C)C)cc4)c3)cc21,-0.81
7,NC(=O)c1sc(-n2cnc3ccc(C(F)(F)F)cc32)cc1OCc1ccccc1Br,2.62
8,CCc1nn2ncccc2c1-c1ccnc(NC2CC2)n1,1.82
9,N#Cc1c(NC(=O)CN2CCOCC2)sc2c1CCCC2,1.22
10,CN(C)CCOc1ccc(-c2nc(-c3ccncc3)c(-c3ccc4c(c3)CC/C4=N\O)[nH]2)cc1,3.34
11,CCOc1ccc2c(-c3ccnc(Nc4cccc(C(F)(F)F)c4)n3)cnn2n1,0.15
12,COc1cccc(-c2c[nH]c3c(N/N=C/c4ccncc4)ncnc23)c1,0.73
13,c1cc(-c2cnn3nc(N4CCOCC4)ccc23)nc(NC2CC2)n1,0.16
14,CNC(=O)c1cncc(/C=C/c2ccccc2Cl)c1,-0.03
15,c1ccc(-c2nc3n(c2-c2ccc4c(c2)OCO4)CCC3)nc1,0.79
16,Fc1cccc(COc2ccc(Nc3ncnc4sc(-c5ccco5)cc34)cc2Cl)c1,0.52
17,CC(C)(CO)CNC(=O)c1ccc2c(c1)/C(=N/Nc1ccc(S(N)(=O)=O)cc1)C(=O)N2,0.45

row,SMILES,inhibition [%]
1,COc1ccc(-c2cc(-c3c[nH]nc3-c3ccccn3)ccn2)cc1,2.38
2,CC(=O)NCc1cccc(C#Cc2cncnc2Nc2ccc(OCc3cccc(F)c3)c(Cl)c2)c1,0.5
3,COc1ccc(CNC(=O)c2ccc(-c3cc(-c4nnc(C)o4)ccc3C)cc2)cc1,2.67
4,O=S(=O)(CCNCc1ccc(-c2ccc3ncnc(Nc4ccc(OCc5cccc(F)c5)c(Cl)c4)c3c2)o1)c1ccccc1,2.59
5,Nc1nc(-c2cccc(Cl)c2)c(-c2ccc3ncccc3n2)s1,3.52
6,CS(=O)(=O)CCNCc1ccc(-c2ccc3ncnc(Nc4ccc(OCc5ccccc5)c(C(F)(F)F)c4)c3c2)o1,0.53
7,CCN(CC)S(=O)(=O)c1ccc(OC)c(Nc2ncc(-c3ccccc3)o2)c1,-0.73
8,CS(=O)(=O)CCNCc1coc(-c2ccc3ncnc(Nc4ccc(OCc5ccccc5)cc4)c3c2)c1,2.99
9,CCN1CCC(CC(=O)Nc2n[nH]c3nnc(-c4cccc(F)c4F)cc23)CC1,3.15
10,CN1CCC(n2cnc(-c3ccc(F)cc3)c2-c2ccnc(Nc3ccccc3)n2)CC1,2.5
11,CCNC(=O)O[C@H]1CN[C@H](C#Cc2cc3ncnc(Nc4ccc(OCc5cccc(F)c5)c(Cl)c4)c3s2)C1,3.47
12,Clc1ccc(-c2nn3ncccc3c2-c2ccnc(Nc3ccccc3)n2)cc1,2.19
13,Cc1cccc2c1NC(=O)/C2=N\Nc1ccc(S(N)(=O)=O)cc1,0.81
14,COc1cc(/C=N/Nc2ncnc3[nH]ncc23)ccc1O,3.14
15,COc1cccc(-n2ncc3c(N/N=C/c4ccc(F)cc4)ncnc32)c1,4.45
16,COc1cc(N2CCN(C(C)C)CC2)ccc1Nc1nc(Nc2ccc(F)cc2C(N)=O)c2cc[nH]c2n1,58.6

# Target: T1, Testis-specific serine/threonine-protein kinase 2 (Homo sapiens)
# Settings: at 1 µM
row,SMILES,inhibition [%]
1,CCCN(CCS(C)(=O)=O)Cc1ccc(-c2ccc3ncnc(Nc4ccc(OCc5cccc(F)c5)c(Cl)c4)c3c2)o1,0.36
2,CCn1c(-c2nonc2N)nc2c(C#CC(C)(C)O)ncc(OC3CCNCC3)c21,2.99
3,CCn1c(-c2nonc2N)nc2c(C#CC(C)(C)O)nc(OC[C@H](N)c3ccccc3)cc21,2.24
4,CC(=O)Nc1cccc(C#Cc2cncnc2Nc2ccc(OCc3cccc(F)c3)c(Cl)c2)c1,-1.88
5,Cc1ccc(O)cc1Nc1ccnc2cc(-c3ccccn3)ccc12,-1.1
6,CCn1c(-c2nonc2N)nc2cnc(Oc3cccc(NC(=O)c4ccc(N(C)C)cc4)c3)cc21,-0.76
7,NC(=O)c1sc(-n2cnc3ccc(C(F)(F)F)cc32)cc1OCc1ccccc1Br,2.38
8,CCc1nn2ncccc2c1-c1ccnc(NC2CC2)n1,2.06
9,N#Cc1c(NC(=O)CN2CCOCC2)sc2c1CCCC2,2.29
10,CN(C)CCOc1ccc(-c2nc(-c3ccncc3)c(-c3ccc4c(c3)CC/C4=N\O)[nH]2)cc1,2.43
11,CCOc1ccc2c(-c3ccnc(Nc4cccc(C(F)(F)F)c4)n3)cnn2n1,0.22
12,COc1cccc(-c2c[nH]c3c(N/N=C/c4ccncc4)ncnc23)c1,-2.11
13,c1cc(-c2cnn3nc(N4CCOCC4)ccc23)nc(NC2CC2)n1,-3.76
14,CNC(=O)c1cncc(/C=C/c2ccccc2Cl)c1,2.91
15,c1ccc(-c2nc3n(c2-c2ccc4c(c2)OCO4)CCC3)nc1,0.57
16,Fc1cccc(COc2ccc(Nc3ncnc4sc(-c5ccco5)cc34)cc2Cl)c1,2.23
17,CC(C)(CO)CNC(=O)c1ccc2c(c1)/C(=N/Nc1ccc(S(N)(=O)=O)cc1)C(=O)N2,-0.69

row,SMILES,inhibition [%]
1,COc1ccc(-c2cc(-c3c[nH]nc3-c3ccccn3)ccn2)cc1,3.88
2,CC(=O)NCc1cccc(C#Cc2cncnc2Nc2ccc(OCc3cccc(F)c3)c(Cl)c2)c1,1.59
3,COc1ccc(CNC(=O)c2ccc(-c3cc(-c4nnc(C)o4)ccc3C)cc2)cc1,6.58
4,O=S(=O)(CCNCc1ccc(-c2ccc3ncnc(Nc4ccc(OCc5cccc(F)c5)c(Cl)c4)c3c2)o1)c1ccccc1,3.64
5,Nc1nc(-c2cccc(Cl)c2)c(-c2ccc3ncccc3n2)s1,6.73
6,CS(=O)(=O)CCNCc1ccc(-c2ccc3ncnc(Nc4ccc(OCc5ccccc5)c(C(F)(F)F)c4)c3c2)o1,0.75
7,CCN(CC)S(=O)(=O)c1ccc(OC)c(Nc2ncc(-c3ccccc3)o2)c1,-0.01
8,CS(=O)(=O)CCNCc1coc(-c2ccc3ncnc(Nc4ccc(OCc5ccccc5)cc4)c3c2)c1,2.93
9,CCN1CCC(CC(=O)Nc2n[nH]c3nnc(-c4cccc(F)c4F)cc23)CC1,1.74
10,CN1CCC(n2cnc(-c3ccc(F)cc3)c2-c2ccnc(Nc3ccccc3)n2)CC1,2.86
11,CCNC(=O)O[C@H]1CN[C@H](C#Cc2cc3ncnc(Nc4ccc(OCc5cccc(F)c5)c(Cl)c4)c3s2)C1,-1.23
12,Clc1ccc(-c2nn3ncccc3c2-c2ccnc(Nc3ccccc3)n2)cc1,-0.46
13,Cc1cccc2c1NC(=O)/C2=N\Nc1ccc(S(N)(=O)=O)cc1,-1.61
14,COc1cc(/C=N/Nc2ncnc3[nH]ncc23)ccc1O,1.44
15,COc1cccc(-n2ncc3c(N/N=C/c4ccc(F)cc4)ncnc32)c1,2.25
16,COc1cc(N2CCN(C(C)C)CC2)ccc1Nc1nc(Nc2ccc(F)cc2C(N)=O)c2cc[nH]c2n1,90.8
